14 compounds from PubChem BioAssay can be followed below.

SMILES strings stand for the structures. Active and inactive are the calls of the source.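 Rule for the calls, unless noted: active = fluorescence slope higher than the sample average by over 3 SD (cut at about -0.22 in these data, passing the limit was not always enough); inactive = the rest.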

Assay [1] can be described thus: inhibitors of TNFa-induced NFkB p65 translocation, primary screen, imaging, HUVEC, MLSMR starter and 10KST1 sets (AID 438;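 active = inhibition above 20% together with a positive visual image hit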;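 note: compound added about 3h40 before a 20 min TNFalpha stimulation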;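 for inhibition: signal is the nuclear over cytoplasmic p65 intensity ratio per well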). As to conditions: HUVEC TNFa-induced p65 nuclear translocation; cell count: measured here: nuclei count (cytotoxicity indicator), at 2.08 µM; inhibition: at 2 µM, stronger effect = higher value, 0% TNFa-plus-vehicle, 100% no-TNFa wells.
Assay [2] is described as follows: reduction of polyQ htt aggregates in cells – imaging, exon1htt(103Q)mCFP cells, high-content imaging, primary screen (AID 483;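 active = visual image review flags a hit and inhibition of aggregation exceeds 20%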;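 note: compound exposure lasted 3 days before fixation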;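 for nuclei count: percent of the per-plate median nuclei count of sample wells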). The settings on record: exon1htt(103Q)mCFP cell line, aggregate imaging, at 2 µM; inhibition of aggregation: stronger effect = higher value; nuclei count: measured here: cell count, toxicity.
Assay [3] is described as follows: endothelial E-selectin expression blockers – imaging, HUVEC, immunofluorescence, MLSMR starter and 10KST1 sets, primary screen (AID 487;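 active = visually confirmed hit in the image check and inhibition above 20%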;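 for inhibition: signal is fraction of cell area covered by stained E-selectin grains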;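 for nuclei count: 100% = median nuclei count of all wells on the same plate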). As to conditions: HUVEC TNFalpha-induced E-selectin immunofluorescence imaging, at 2 µM; inhibition: stronger effect = higher value; nuclei count: measured here: cell number, toxicity.
The target of assay [4] is Voltage-gated potassium channel subunit beta-2 (Rattus norvegicus) (UniProt P62483). The experiment in a line: inhibitors of rat Kvbeta2 reductase activity – biochemical, NADPH fluorescence, primary screen (AID 622).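 Note: slope of raw intensity against log time taken from 70 to 1610 s.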 The settings on record: recombinant KvBeta, 4-cyanobenzaldehyde reduction, at 10 µM, stronger effect = higher value.
Voltage-gated potassium channel subunit beta-2 (Rattus norvegicus), sequence (P62483 whole entry, looked up): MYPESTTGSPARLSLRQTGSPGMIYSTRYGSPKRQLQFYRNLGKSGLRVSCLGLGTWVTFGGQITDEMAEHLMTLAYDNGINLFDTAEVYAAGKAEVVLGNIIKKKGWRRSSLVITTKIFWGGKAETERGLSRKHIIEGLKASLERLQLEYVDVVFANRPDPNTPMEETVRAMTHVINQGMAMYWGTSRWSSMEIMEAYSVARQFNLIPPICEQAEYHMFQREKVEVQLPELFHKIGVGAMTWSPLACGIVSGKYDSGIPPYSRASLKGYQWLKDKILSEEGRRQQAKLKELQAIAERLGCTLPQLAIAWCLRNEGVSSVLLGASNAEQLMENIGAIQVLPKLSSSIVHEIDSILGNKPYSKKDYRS
The target is the same in assay [5]. Description: enhancers of rat Kvbeta2 NADPH turnover – biochemical, NADPH fluorescence, primary screen (AID 623;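 active = NADPH fluorescence slope more negative than the mean of all samples by about 3 SD, 99.7% confidence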;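 note: fluorescence intensity change per second fitted from 20 to 320 s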). As to conditions: Recombinant KvBeta, NADPH fluorescence decrease slope, 10 min; at 10 µM; stronger effect = lower value.
Assay [6] deals with Alpha-2C adrenergic receptor (Homo sapiens) (UniProt P18825). The experiment in a line: compounds altering alpha2C-coupled GIRK flux – cell-based, HEK293 alpha2C/GIRK1/2, thallium flux, primary screen (AID 624;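 active = fluorescence slope after compound addition differing from the mean of all screened samples at 99.7% confidence, in either direction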;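 note: slope of fluorescence ratio to pre-addition baseline per second over 15 to 24 s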). As to conditions: thallium flux BTC fluorescence, at 10 µM, actives lie on both sides.
Alpha-2C adrenergic receptor (Homo sapiens), sequence (P18825 whole entry, looked up): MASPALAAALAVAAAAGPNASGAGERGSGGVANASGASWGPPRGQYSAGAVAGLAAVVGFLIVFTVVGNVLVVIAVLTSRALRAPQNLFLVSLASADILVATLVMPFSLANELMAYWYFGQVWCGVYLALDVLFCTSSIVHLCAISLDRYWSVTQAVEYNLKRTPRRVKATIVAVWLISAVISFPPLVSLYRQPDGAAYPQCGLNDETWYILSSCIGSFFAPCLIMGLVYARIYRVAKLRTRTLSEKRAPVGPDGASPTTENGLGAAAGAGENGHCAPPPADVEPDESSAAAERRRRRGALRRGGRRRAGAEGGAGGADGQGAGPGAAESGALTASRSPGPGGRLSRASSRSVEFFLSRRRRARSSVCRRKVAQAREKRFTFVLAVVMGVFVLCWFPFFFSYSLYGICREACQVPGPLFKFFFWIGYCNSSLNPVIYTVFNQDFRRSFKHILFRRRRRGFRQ
A short description of assay [7]: blockers of RIG-like receptor reporter activation – cell-based, Sendai virus stimulus, luciferase, 10K MLSCN set, TLR/RLR signaling modifier project, primary screen (AID 602276;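 active = inhibition at or above 50% at 10 µM; inactive = inhibition below 50%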;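 note: firefly luciferase from ISG56 promoter only with Renilla not read in this screen; 0% = Sendai virus plus DMSO and 100% = medium plus DMSO without virus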). As to conditions: HEK293 RL24 IRF3 luciferase reporter, at 10 µM, stronger effect = higher value.
Assay [8] is described as follows: TLR3 IRF3 reporter activation blockers – cell-based, poly I:C stimulus, luciferase, 10K MLSCN set, primary screen (AID 602277;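 active = inhibition of the reporter signal at or above 50%; inactive = inhibition below 50%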). The settings on record: HEK293-TLR3 RL24 IRF3 luciferase reporter, at 10 µM, stronger effect = higher value.

Turning to `O=C(c1cc(S(=O)(=O)N2CCOCC2)ccc1F)N1CCCc2ccccc21`, in assay [1], the cell count was determined as 555. The inhibition in assay [1] was -26.9% (inactive); in assay [3], -44.9% (inactive); in assay [7] it was 12.6% (inactive); in assay [8], 27.4% (inactive). For the same compound, in assay [2], the inhibition of aggregation is -9.6% (inactive). The nuclei count in assay [2] stood at 102%; in assay [3], 140%. The fluorescence slope in assay [4] was -0.382 (inactive). For the same compound, in assay [5], the NADPH fluorescence slope is -4.2e-05 (inactive). Further, the slope in assay [6] is 0.00518 (inactive).
Consider `CCOC(=O)C(NC(=O)c1ccccc1)(Nc1cc(C)on1)C(F)(F)F` (centres undefined), for which, in assay [1], the cell count came out at 379. The inhibition was 2.6% (inactive) in assay [1], 0.6% (inactive) in assay [3], 14.5% (inactive) in assay [7] and 24.7% (inactive) in assay [8]. Also, the inhibition of aggregation in assay [2] was -4.6% (inactive). Also, the nuclei count in assay [2] was found to be 101%; in assay [3] it was 88.4%. In addition, the fluorescence slope in assay [4] was -0.494 (inactive). Also, the NADPH fluorescence slope in assay [5] was -1.9e-05 (inactive). The slope in assay [6] is 0.00554 (inactive).
Consider `COc1cc2c(=O)n(Cc3ccccc3)c(=O)n(CC(=O)NCc3ccco3)c2cc1OC`, for which the cell count in assay [1] came out at 358. The inhibition in assay [1] is 3.5% (inactive); in assay [3], -319% (inactive); in assay [7], 23.8% (inactive); in assay [8] it was 21.5% (inactive). In addition, the inhibition of aggregation in assay [2] is -3.1% (inactive). The nuclei count in assay [2] is 107%; in assay [3], 109%. The fluorescence slope in assay [4] was -0.37 (inactive). In addition, the NADPH fluorescence slope in assay [5] was 9e-06 (inactive). Also, the slope in assay [6] is 0.0075 (inactive).
As for `CC(OC(=O)C1CC=CCC1C(N)=O)C(Cl)=C(Cl)Cl` (centres undefined), the cell count in assay [1] turned out to be 326. Also, the inhibition in assay [1] is 1.3% (inactive); in assay [3], -94.9% (inactive); in assay [7] it was -2.75% (inactive); in assay [8] it was 6.78% (inactive). The inhibition of aggregation in assay [2] is -6% (inactive). The nuclei count came to 108% in assay [2] and 132% in assay [3]. Besides, the fluorescence slope in assay [4] is -0.506 (inactive). Moreover, the NADPH fluorescence slope in assay [5] is -1.1e-05 (inactive). Also, in assay [6], the slope was 0.00744 (inactive).
On to `COc1cc2c(cc1OC)C(c1ccc(C)o1)CC(=O)N2` (centres undefined), for which the cell count in assay [1] was found to be 748. Further, the inhibition in assay [1] is 0% (inactive); in assay [3], -48.1% (inactive); in assay [7] it was 11.9% (inactive); in assay [8] it was 30.4% (inactive). In assay [2], the inhibition of aggregation was -33.4% (inactive). Further, the results for the nuclei count in assay [2] and in assay [3] were 112% and 122%, respectively. In addition, the fluorescence slope in assay [4] is -0.574 (inactive). For the same compound, the NADPH fluorescence slope in assay [5] is -3e-05 (inactive). For the same compound, in assay [6], the slope is 0.00589 (inactive).
`CCCCN(CC)CCNC(=O)c1cc2c(C)nc3ccccc3c2o1`: the cell count in assay [1] stood at 656. The inhibition was 0.3% (inactive) in assay [1], -28.4% (inactive) in assay [3], 5.91% (inactive) in assay [7] and 47% (inactive) in assay [8]. Also, the inhibition of aggregation in assay [2] is -11.7% (inactive). In addition, the results for the nuclei count in assay [2] and in assay [3] were 103% and 110%, respectively. The fluorescence slope in assay [4] was -0.544 (inactive). The NADPH fluorescence slope in assay [5] is -3.2e-05 (inactive). Moreover, the slope in assay [6] is 0.00664 (inactive).
For `Cc1nc2ccc(N3C(=O)CCC3=O)cc2[nH]1`, in assay [1], the cell count came out at 282. Further, the inhibition was -8% (inactive) in assay [1], -42.2% (inactive) in assay [3], 6.8% (inactive) in assay [7] and 15.6% (inactive) in assay [8]. In addition, in assay [2], the inhibition of aggregation is 9.2% (inactive). Also, the nuclei count in assay [2] is 92.3%; in assay [3] it was 113%. Moreover, the fluorescence slope in assay [4] is -0.553 (inactive). In assay [5], the NADPH fluorescence slope was 5.4e-06 (inactive). Besides, in assay [6], the slope was 0.00593 (inactive).
Consider `c1ccn2c(SCc3ccc4c(c3)OCCO4)nnc2c1`, for which the cell count in assay [1] came out at 793. Further, the inhibition in assay [1] was -10.5% (inactive); in assay [3], -56.4% (inactive); in assay [7] it was -29.2% (inactive); in assay [8], -95% (inactive). Further, the inhibition of aggregation in assay [2] is 11.4% (inactive). Further, the nuclei count in assay [2] was determined as 88.9%; in assay [3], 117%. In assay [4], the fluorescence slope is -0.583 (inactive). Moreover, the NADPH fluorescence slope in assay [5] was 5.1e-06 (inactive). The slope in assay [6] is 0.00773 (inactive).
In the case of `COc1ccc2[nH]c(=O)c(CNC3CCCCC3)cc2c1`, in assay [1], the cell count came out at 673. Further, the inhibition was 6.3% (inactive) in assay [1], -17.6% (inactive) in assay [3], 6.87% (inactive) in assay [7] and 29% (inactive) in assay [8]. For the same compound, the inhibition of aggregation in assay [2] is 3.5% (inactive). Also, the nuclei count in assay [2] was 112%; in assay [3] it was 90.1%. Moreover, the fluorescence slope in assay [4] is -0.452 (inactive). The NADPH fluorescence slope in assay [5] was -3.4e-05 (inactive). In addition, the slope in assay [6] is 0.00407 (inactive).
In the case of `Cc1cc(C)nc(/N=C2\NC(=O)CC(C(=O)O)N2c2ccc(Cl)cc2)n1` (centres undefined), the cell count in assay [1] came to 639. Moreover, the inhibition was -9.7% (inactive) in assay [1], -44.1% (inactive) in assay [3], 11.6% (inactive) in assay [7] and 34.3% (inactive) in assay [8]. Further, the inhibition of aggregation in assay [2] is 0.5% (inactive). Further, the nuclei count was found to be 101% in assay [2] and 107% in assay [3]. The fluorescence slope in assay [4] is -0.552 (inactive). Also, in assay [5], the NADPH fluorescence slope was -2.8e-05 (inactive). The slope in assay [6] was 0.00735 (inactive).
Turning to `Cc1cc(C)nc(SC2=CS(=O)(=O)c3ccccc32)n1`, the cell count in assay [1] came out at 409. The inhibition in assay [1] is 4.2% (inactive); in assay [3] it was -15.3% (inactive); in assay [7] it was 9.85% (inactive); in assay [8], -5.16% (inactive). Besides, the inhibition of aggregation in assay [2] is -0.8% (inactive). For the same compound, the nuclei count in assay [2] worked out at 107%; in assay [3], 95.9%. Further, the fluorescence slope in assay [4] was -0.358 (inactive). In addition, in assay [5], the NADPH fluorescence slope was 3.3e-05 (inactive). The slope in assay [6] was 0.00592 (inactive).
For `CC(C)(C)C1CCc2[nH]nc(C(=O)O)c2C1` (centres undefined), in assay [1], the cell count worked out at 814. For the same compound, the inhibition is -2.8% (inactive) in assay [1], 2% (inactive) in assay [3], 12.4% (inactive) in assay [7] and 16% (inactive) in assay [8]. In assay [2], the inhibition of aggregation is 0% (inactive). In addition, the figures for the nuclei count in assay [2] and in assay [3] were 104% and 121%, respectively. Moreover, the fluorescence slope in assay [4] was -0.607 (inactive). Moreover, the NADPH fluorescence slope in assay [5] was 1.9e-05 (inactive). In addition, the slope in assay [6] is 0.00808 (inactive).
With `COCCn1c(SCC(=O)Nc2cccc(OC)c2)nnc1-c1ccccc1`, the cell count in assay [1] was 690. For the same compound, the inhibition is 2.1% (inactive) in assay [1], -16% (inactive) in assay [3], -0.479% (inactive) in assay [7] and 19.1% (inactive) in assay [8]. Moreover, the inhibition of aggregation in assay [2] is 6.3% (inactive). Further, the nuclei count in assay [2] turned out to be 96.7%; in assay [3] it was 117%. Moreover, the fluorescence slope in assay [4] was -0.492 (inactive). Besides, the NADPH fluorescence slope in assay [5] was -3.1e-05 (inactive). Further, the slope in assay [6] was 0.00579 (inactive).
In the case of `COc1ccc(N2Cc3ccccc3C2)cc1Cl`, the cell count in assay [1] is 579. The inhibition in assay [1] is -12.3% (inactive); in assay [3], -2% (inactive); in assay [7], -31.1% (inactive); in assay [8] it was -55.5% (inactive). Also, the inhibition of aggregation in assay [2] is -13.8% (inactive). The nuclei count in assay [2] is 84%; in assay [3], 98.5%. Also, the fluorescence slope in assay [4] was -0.527 (inactive). In addition, in assay [5], the NADPH fluorescence slope is -2.4e-05 (inactive). The slope in assay [6] is 0.00436 (inactive).
